High-throughput results deposited in PubChem by National Center for Advancing Translational Sciences (NCATS).
A selection: hits, their analogues and other compounds. The true share with any hit is near 12%.
JMJD2A Tudor: qHTS Assay for Inhibitors of JMJD2A-Tudor Domain | Potency, µM (highest dose often 114 µM), without a hit: at the highest dose activity change, negative = inhibition, actives largely listed as inhibitors | AlphaScreen JMJD2A-Tudor / H3K4me3 peptide binding | AID 504339, 2011 | Lysine-specific demethylase 4A (Homo sapiens), O75164 | actives 4.4% (n = 390,000); further: on the % scale 0 is the no-effect control and ±100 the full control effect; nearly all actives have a fitted effect of over 50% in size
L3MBTL1 inh: qHTS Assay for the Inhibitors of L3MBTL1 | AlphaScreen L3MBTL1–H3K9me1 peptide binding | Potency, µM (series often up to 57.1 µM), without a hit: at the highest dose activity, negative = inhibition, actives largely listed as inhibitors | actives 0.66% (n = 230,000) | AID 485360, 2010; further: on the % scale 0 is the no-effect control and ±100 the full control effect; nearly all actives have a fitted effect of over 60% in size
Target sequence (Q9Y468 whole entry, looked up): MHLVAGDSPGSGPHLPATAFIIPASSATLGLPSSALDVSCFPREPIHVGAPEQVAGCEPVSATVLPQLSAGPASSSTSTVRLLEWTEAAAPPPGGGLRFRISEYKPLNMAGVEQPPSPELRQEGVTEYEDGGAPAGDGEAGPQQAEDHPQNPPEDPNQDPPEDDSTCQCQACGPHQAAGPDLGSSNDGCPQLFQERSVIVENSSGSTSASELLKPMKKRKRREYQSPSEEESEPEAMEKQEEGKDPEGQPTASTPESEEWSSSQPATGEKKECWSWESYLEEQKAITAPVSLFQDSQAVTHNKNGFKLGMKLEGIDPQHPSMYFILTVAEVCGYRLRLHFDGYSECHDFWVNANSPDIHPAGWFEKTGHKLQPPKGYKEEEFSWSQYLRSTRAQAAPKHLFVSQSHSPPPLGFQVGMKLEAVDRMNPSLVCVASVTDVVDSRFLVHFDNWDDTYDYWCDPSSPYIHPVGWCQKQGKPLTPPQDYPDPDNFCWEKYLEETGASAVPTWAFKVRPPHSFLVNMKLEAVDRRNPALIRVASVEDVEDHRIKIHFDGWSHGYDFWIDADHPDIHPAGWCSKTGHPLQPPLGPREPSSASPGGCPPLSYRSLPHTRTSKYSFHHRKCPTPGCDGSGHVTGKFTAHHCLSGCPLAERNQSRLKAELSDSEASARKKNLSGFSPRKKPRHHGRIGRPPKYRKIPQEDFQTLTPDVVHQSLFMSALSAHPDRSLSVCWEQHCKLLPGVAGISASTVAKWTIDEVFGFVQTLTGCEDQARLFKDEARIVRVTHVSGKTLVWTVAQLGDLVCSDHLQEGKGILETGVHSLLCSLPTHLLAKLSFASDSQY
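Read-out is AlphaScreen signal from streptavidin donor and nickel chelate acceptor beads (10 ug/mL final each) bridging L3MBTL1 (50 nM) and biotinylated K9-monomethylated H3(1-15) peptide (75 nM), after 30 min compound exposure at room temperature.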
Sfp inh: qHTS Assay for Inhibitors of Bacillus subtilis Sfp phosphopantetheinyl transferase (PPTase); 4'-phosphopantetheinyl transferase ffp (Bacillus subtilis), Q9F4F7; Potency, µM, for inactives: largest response in the series, negative = inhibition, most hits filed as inhibitors; actives 3.5% (n = 310,000); Biochemical Sfp PPTase activity, qHTS;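 further: the enzyme is Sfp with the accession as filed and its product quenches rhodamine fluorescence; 0% = enzyme reaction without inhibitor and -100% = no enzyme wells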
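Step 1, compound plus 15 nM Sfp-PPTase, 15 min, room temperature. Step 2, add rhodamine-CoA (5 uM) and BHQ-2-YbbR (12.5 uM). Step 3, read 525/598 nm fluorescence at 0 and 30 min.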
BAZ2B block: qHTS Assay for Inhibitors of BAZ2B; Bromodomain adjacent to zinc finger domain protein 2B (Homo sapiens), Q9UIF8; AlphaScreen BAZ2B-H3K14Ac peptide displacement; Potency, µM (series often up to 114 µM), for inactives: at the top dose activity change, negative = inhibition, most hits filed as inhibitors; actives 4.4% (n = 360,000); further: on the % scale 0 is the no-effect control and ±100 the full control effect; nearly all actives have a fitted effect of over 60% in size
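AlphaScreen displacement of biotin-H3(5-23)K14Ac peptide (50 nM final) from BAZ2B (50 nM final) in PBS pH 7.4, 0.01% Tween-20; complex preformed 30 min RT, then compounds (top 110 uM) 30 min RT, beads 20 min dark.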
HP1b binding inh: HTS for Inhibitors of HP1-beta Chromodomain Interactions with Methylated Histone Tails; Potency, µM (highest dose often 114 µM), for the others: at the highest dose activity change, negative = inhibition, hits mostly inhibitors; actives 0.56% (n = 390,000); AlphaScreen HP1-beta / biotin-H3K9me3 peptide binding; Chromobox protein homolog 1 (Homo sapiens), P83916; further: nearly all actives have a fitted effect of over 70% in size
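Compound inhibition of the preformed complex between 50 nM HP1-beta and 50 nM biotinylated H3K9me3 peptide was read by AlphaScreen. Buffer was PBS pH 7.4 with 0.01% Tween-20. Incubations ran 30 min at room temperature, with 10 ug/mL donor/acceptor beads.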
G9a block: qHTS Assay for Inhibitors of Histone Lysine Methyltransferase G9a; Histone-lysine N-methyltransferase EHMT2 (Homo sapiens), Q96KQ7; G9a H3K9 monomethylation, AlphaScreen, 2 h; Potency, µM (highest dose often 102 µM), without a hit: top-dose activity, negative = inhibition, most hits filed as inhibitors; actives 8.8% (n = 350,000); AID 504332, 2011; further: on the % scale 0 is the no-effect control and ±100 the full control effect; nearly all actives have a fitted effect of over 75% in size
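Step 1: enzyme (final 20 nM) with compound, 15 min RT. Step 2: substrate peptide 500 nM and SAM 20 uM, 2 h RT. Step 3: anti-H3K9me1 antibody and AlphaScreen beads, 10 min, then plate read.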
An asterisk follows results filed as active; ? = inconclusive; . = not tested or not shown; [ ] = remark or other dose. The call rests on the fitted dose curve; in most records, active means well fitted curve in the direction sought with a large enough effect; inconclusive means small, poorly fitted or top-dose-only effect, or another doubt; inactive means no such curve, though single readings can be large; an effect the other way counts as inactive or inconclusive. Potency means the concentration at half of the fitted maximal effect.

SMILES | JMJD2A Tudor | L3MBTL1 inh | Sfp inh | BAZ2B block | HP1b binding inh | G9a block
COCc1cc(C)nc2c1C(=O)NC(c1ccc(NC(C)=O)cc1)N2Cc1ccccc1 (stereo not given) | -6% | . | . | -11% | 19% | -30%[59 µM]
O=C(CCCCCn1c(=O)c2sccc2n(CC(=O)Nc2cc(C(F)(F)F)ccc2Cl)c1=O)NCc1ccccc1Cl | -14% | . | . | -8% | 23% | -24%[59 µM]
CNC(=S)Nc1ccc(N2CCCC2)c(S(=O)(=O)Nc2ccc(OC)cc2)c1 | ? | -7% | . | . | -19% | .
CCCCCC/C(C)=C1/SC(=S)NC1=O | -33% | -10% | 3% | -9%[57.1 µM] | -27% | ?
COc1cc2c(cc1OC)C(=Cc1ccc(N(C)C)cc1)C=C2 | 10µM* | . | . | . | 10µM* | .
COc1cc2ncc(-c3ccccc3)nc2cc1OC | . | . | 26% | . | . | 50%[59 µM]
Cc1nc2cc(C(F)(F)F)ccc2n1CCNc1nc(-c2ccc(F)cc2)cs1 | ? | 6% | -7% | ? | 3% | 28µM*
COc1ccc(-c2cc(C(=O)Nc3ccc(S(=O)(=O)Nc4onc(C)c4C)cc3)c3ccccc3n2)cc1 | ? | -24% | 6% | ? | -12%[57 µM] | 50µM*
CCOC(=O)c1noc2ncnc(Nc3ccc(F)cc3F)c12 | -12% | . | . | -10% | -2% | 13%[59 µM]
C(=N\Nc1ccccn1)/c1c[nH]c2ccccc12 | ? | -23% | ? | 32µM* | -4% | -46%
CN(C)S(=O)(=O)c1cccc(NC(=S)NNC(=O)c2cc3ccccc3cc2O)c1 | 40µM* | -29% | . | ? | -27%[57 µM] | ?
CN=c1scc(-c2ccc([N+](=O)[O-])cc2)n1/N=C/c1ccco1 | -14% | . | 7% | ? | 5% | 50µM*
CC(=O)c1cc2c(cc1NC(=O)CN1CCCCC1C)OCO2 (stereo not given) | 20µM* | . | -18% | 79µM* | ? | 13µM*
NC(=O)C1CCN(c2nc(-c3cccc(Cl)c3)cs2)CC1 | -26% | -12% | . | ? | 20% | -33%[12.7 µM]
COC(=O)c1sc2nc3c(cc2c1N)C(=O)CC(C)(C)C3 | -24% | 4% | 18% | -3% | 38% | ?
Cc1ccc(S(=O)(=O)N2CCCN(Cc3nc4ccccc4c(=O)[nH]3)CC2)cc1 | ? | -1% | . | -5% | 28% | 25µM*
CCc1ccc(S(=O)(=O)N2CCN(Cc3ccco3)CC2)cc1 | -14% | . | 13% | 3% | 5% | 86%
N#CCCN1CCN(S(=O)(=O)c2ccc(S(=O)(=O)N3CCCCCC3)cc2)CC1 | 0% | 8% | 19% | 8% | 39% | -13%[59 µM]
C(=N\N1CCN(c2ccccn2)CC1)/c1cccc2ccccc12 | 40µM* | -28% | ? | 35µM* | ? | 40µM*
COC(=O)[C@@]1(Cc2ccccc2)[C@H]2c3cc(C(=O)N4CCCC4)n(Cc4nc5ccccc5[nH]4)c3C[C@H]2CN1C(=O)c1ccccc1 | . | . | 1% | . | . | .
Cc1cc2c(s1)c1cnn(Cc3ccc(Br)cc3)c(=O)c1n2C | -33% | . | . | . | . | .
